Some test systems named below: OVCAR-8 ovarian; OVCAR-5 ovarian; OVCAR-4 ovarian; SK-OV-3 ovarian; IGROV1 ovarian; OVCAR-3 ovarian; HS 578T breast; NCI/ADR-RES ovarian; T-47D breast; BT-549 breast; MDA-MB-435 melanoma; SW-620 colon; MCF7 breast; HCT-116 colon; HCC-2998 colon; KM12 colon; RPMI-8226 leukemia.
Common to all, as to test: NCI-60 one-dose screen, 48 h (100 = growth as untreated, 0 = no growth, -100 = all killed)
What all share (settings): 10 µM unless noted

Compounds without any hit were thinned out: in the full panel of roughly 83,000, 20% have a hit.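 Treatment: one concentration, 48 hours, 96-well format. Scoring: percent growth, with anything below 10 considered active.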 A number with no mark means an inactive call. The source made the active and inactive calls.

`Nc1cc2c(cc1Br)[nH]c(=O)c1ccccc12`: the growth with OVCAR-8 ovarian was 39.9%; with OVCAR-5 ovarian, 94%; in the assay with OVCAR-4 ovarian it was 24.8%; in the assay on SK-OV-3 ovarian it was 62.4%; with IGROV1 ovarian, 19%; in the assay with OVCAR-3 ovarian it was 2.99% (active). Also, the growth is 73.3% with HS 578T breast; 63% in the assay on NCI/ADR-RES ovarian; 29.6% in the assay on T-47D breast; 65.1% in the assay on BT-549 breast; -42.6% (active) in the assay on MDA-MB-435 melanoma; 61% in the assay with SW-620 colon. The growth is 15.9% with MCF7 breast, 19.2% in the assay on HCT-116 colon, 68% with HCC-2998 colon and 26.2% in the assay on KM12 colon.

Turning to `O=C(O)/C(Br)=C/c1c[nH]c2ccc(Br)cc12`, the growth in the assay on RPMI-8226 leukemia is 114%; in the assay on OVCAR-8 ovarian, 106%; in the assay on OVCAR-5 ovarian, 90.6%; with OVCAR-4 ovarian it was 59.7%; in the assay with SK-OV-3 ovarian it was 171%; with OVCAR-3 ovarian it was 105%. The growth in the assay with HS 578T breast was 105%; with NCI/ADR-RES ovarian, 102%; with T-47D breast it was 184%; in the assay with BT-549 breast, 121%; in the assay with MDA-MB-435 melanoma, 117%; with SW-620 colon, 110%. The growth with MCF7 breast was 137%; in the assay on HCT-116 colon it was 98.2%; with HCC-2998 colon, 94.2%; in the assay on KM12 colon, 103%.

Take `OCCN1CCN(CC/C=C2/c3ccccc3Sc3ccc(C(F)(F)F)cc32)CC1`: the growth with OVCAR-8 ovarian was 88.5%; in the assay on OVCAR-5 ovarian it was 82.4%; with OVCAR-4 ovarian it was 66.5%; in the assay with SK-OV-3 ovarian, 73.1%; with IGROV1 ovarian it was 55.8%; in the assay with OVCAR-3 ovarian, 80%. For the same compound, the growth in the assay on HS 578T breast is 67.7%; in the assay with NCI/ADR-RES ovarian, 76.1%; in the assay with T-47D breast, 62.5%; with BT-549 breast, 75.2%; in the assay on MDA-MB-435 melanoma, 35.2%; in the assay with MCF7 breast, 56.6%. Moreover, the results for the growth in the assay with HCT-116 colon, with HCC-2998 colon and in the assay with KM12 colon were 41.5%, 21.4% and 63.4%, respectively.

For `O=C(Nc1cccc(Cn2c(=O)[nH]c3ccc(Oc4ncccn4)cc3c2=O)c1)c1cc(Cl)cc(Cl)c1`, the growth was 60.9% in the assay on RPMI-8226 leukemia; 51.4% with OVCAR-8 ovarian; 70% with OVCAR-5 ovarian; 41.5% in the assay with OVCAR-4 ovarian; 66.5% in the assay with SK-OV-3 ovarian; 49% in the assay on IGROV1 ovarian. Besides, the growth with OVCAR-3 ovarian is 81.2%; in the assay with HS 578T breast, 56.7%; in the assay on NCI/ADR-RES ovarian it was 86.3%; with BT-549 breast it was -3.71% (active); in the assay on MDA-MB-435 melanoma it was 67.3%; in the assay on SW-620 colon, 89.5%. Besides, the growth in the assay with MCF7 breast is 64%; in the assay with HCT-116 colon, 59.9%; with HCC-2998 colon, 85.6%; with KM12 colon, 40.6%.

For the compound `COc1cc2c(c(OC)c1OC)C(=O)CC(c1cccc(C(=O)Nc3cccc(Br)c3)c1)O2` (stereo not given), the growth with RPMI-8226 leukemia is 46.8%; with OVCAR-8 ovarian, 55%; in the assay on OVCAR-4 ovarian it was 82.7%; with SK-OV-3 ovarian, 82%; in the assay with IGROV1 ovarian, 83%; in the assay with OVCAR-3 ovarian, 87.7%. Moreover, the growth in the assay with HS 578T breast is 91.5%; with NCI/ADR-RES ovarian it was 84.7%; in the assay with BT-549 breast it was 63%; in the assay with MDA-MB-435 melanoma, 69.3%; in the assay with SW-620 colon, 95.4%; in the assay with MCF7 breast, 68.3%. Moreover, the growth in the assay on HCT-116 colon is 58.1%; with HCC-2998 colon, 112%; in the assay with KM12 colon, 71.2%.

As to `O=C(Cc1ccccc1[N+](=O)[O-])c1ccc2c(c1)OCO2`, the growth is 104% with OVCAR-8 ovarian; 102% with OVCAR-4 ovarian; 90.1% with SK-OV-3 ovarian; 114% in the assay with IGROV1 ovarian; 103% in the assay on OVCAR-3 ovarian; 93.3% in the assay with HS 578T breast. Further, the growth in the assay on NCI/ADR-RES ovarian is 106%; with T-47D breast, 94.4%; in the assay on BT-549 breast, 92.1%; in the assay with MDA-MB-435 melanoma it was 102%; in the assay with SW-620 colon, 99%; in the assay on MCF7 breast it was 96.5%. Also, the growth is 103% in the assay on HCT-116 colon, 116% in the assay on HCC-2998 colon and 107% in the assay with KM12 colon.

As to `O=C(Nc1cccc(Cn2c(=O)[nH]c3ccc(Oc4ncccn4)cc3c2=O)c1)c1ccc(Cl)cc1`, the growth in the assay with RPMI-8226 leukemia was 25.5%; in the assay on OVCAR-8 ovarian, 31.8%; in the assay on OVCAR-5 ovarian, 99%; in the assay on OVCAR-4 ovarian, 31.5%; in the assay with SK-OV-3 ovarian it was 66%; in the assay with IGROV1 ovarian, 66.9%. In addition, the growth in the assay with OVCAR-3 ovarian was 65.1%; in the assay on HS 578T breast it was 49.2%; in the assay on NCI/ADR-RES ovarian, 71.2%; with BT-549 breast, 41.6%; with MDA-MB-435 melanoma, 43%; in the assay on SW-620 colon, 71.5%. Also, the growth in the assay on MCF7 breast is 28%; with HCT-116 colon it was 39.2%; in the assay with HCC-2998 colon, 81.7%; with KM12 colon it was 15.3%.

`Cc1ncc(C(=O)Nc2ccc(CN3CCN(C)CC3)c(C(F)(F)F)c2)cc1C#Cc1c(N)ncc2ccc(F)cc12`: the growth in the assay on RPMI-8226 leukemia is -43.6% (active); in the assay on OVCAR-8 ovarian, -74.8% (active); in the assay on OVCAR-4 ovarian, -58.6% (active); in the assay with SK-OV-3 ovarian, 41.4%; in the assay with IGROV1 ovarian, -76% (active); in the assay on OVCAR-3 ovarian, -23.4% (active). Further, the growth in the assay on HS 578T breast was -1.46% (active); in the assay with NCI/ADR-RES ovarian it was -29.7% (active); with BT-549 breast it was 23.6%; with MDA-MB-435 melanoma, -66.5% (active); in the assay with SW-620 colon, -72.1% (active); in the assay on MCF7 breast, -72.6% (active). The growth with HCT-116 colon was -72% (active); in the assay on HCC-2998 colon it was 39.1%; with KM12 colon, -80.7% (active).

As to `CNc1nc2ncn(C)c2c(=O)[nH]1`, the growth with RPMI-8226 leukemia is 97.4%; with OVCAR-8 ovarian it was 104%; in the assay with OVCAR-5 ovarian, 86.7%; in the assay on OVCAR-4 ovarian, 93.8%; with SK-OV-3 ovarian, 104%; with OVCAR-3 ovarian, 113%. Further, the growth in the assay with HS 578T breast is 105%; in the assay on NCI/ADR-RES ovarian it was 92.6%; with T-47D breast, 91.4%; in the assay on BT-549 breast, 88.7%; with MDA-MB-435 melanoma, 94.6%; with SW-620 colon it was 95.7%. Also, the growth was 96% in the assay with MCF7 breast, 100% with HCT-116 colon, 90.7% in the assay with HCC-2998 colon and 86.8% in the assay on KM12 colon.

Values taken from PubChem BioAssay (NCI).
